According to PubChem BioAssay (EPA / NIEHS):
The source made the active and inactive calls. The calls were made as follows: active = hit-call score of the fitted dose curve at least 0.9, where 1 is the maximum; inactive = score below 0.9.

Tests used:
Conditions in all cases: primary human HUVEC with PBMC; actives raise or lower the signal
[1] = read-out: Monocyte Chemoattractant Protein-1 (MCP1), CCL2 (gene 6347); test: BSK_LPS_MCP1: BioMAP Diversity Plus: LPS Assay for Monocyte Chemoattractant Protein-1 (MCP1) Biomarker Activity (AID 2283081);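 as to AC50: secreted MCP-1 protein quantified by ELISA in culture supernatant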
Method in brief: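 HUVEC plus PBMC co-culture (human primary cells, LPS system) exposed to test chemical for 24 h; MCP-1 measured by ELISA. Bidirectional curve fitting against DMSO baseline; parallel SRB total-protein staining flags overt cytotoxicity.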

[2] = BSK_LPS_PGE2: BioMAP Diversity Plus: LPS Assay for Prostaglandin E2 (PGE2) Biomarker Activity (AID 2283082);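 as to AC50: secreted prostaglandin E2 measured by ELISA in LPS-stimulated co-culture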
Method in brief: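 Endpoint derived from bidirectional curve fitting versus DMSO of ELISA-measured PGE2 in LPS-stimulated human primary vascular co-culture (HUVEC with PBMC) harvested at 24 h.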

[3] = read-out: Macrophage colony-stimulating factor (MCSF), CSF1 (gene 1435); test: BSK_LPS_MCSF: BioMAP Diversity Plus: LPS Assay for Macrophage colony-stimulating factor (MCSF) Biomarker Activity (AID 2283083)
Method in brief: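 Human umbilical vein endothelial cells co-cultured with peripheral blood mononuclear cells were exposed to compound for 24 h. M-CSF levels were measured by ELISA, and bidirectional curve fitting used DMSO as the negative control and baseline.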

[4] = read-out: Tissue Factor, F3 (gene 2152); test: BSK_LPS_TissueFactor: BioMAP Diversity Plus: LPS Assay for Tissue Factor Biomarker Activity (AID 2283084)
Method in brief: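 Human umbilical vein endothelial cells co-cultured with peripheral blood mononuclear cells were dosed and stimulated with LPS. Cell-surface CD142 was quantified by ELISA at 24 h. Activity was fitted bidirectionally against DMSO baseline.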

[5] = read-out: Tumor necrosis factor (Homo sapiens) (UniProt P01375); test: BSK_LPS_TNFa: BioMAP Diversity Plus: LPS Assay for Tumour Necrosis Factor alpha (TNFa) Biomarker Activity (AID 2283085)
Method in brief: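 Primary human vascular co-culture of HUVEC and PBMC; TNFa ELISA 24 h after treatment, analysed as increase or decrease relative to DMSO control.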

[6] = read-out: Vascular cell adhesion molecule 1 (VCAM1), VCAM1 (gene 7412); test: BSK_LPS_VCAM1: BioMAP Diversity Plus: LPS Assay for Vascular cell adhesion molecule 1 (VCAM1) Biomarker Activity (AID 2283086)
Method in brief: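 Primary human vascular co-culture (umbilical vein endothelium plus PBMC) stimulated with LPS received chemical; 24 h later VCAM-1 was read by ELISA. Overt cytotoxicity was assessed by sulforhodamine B staining of parallel cultures at the same time point.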

CD38, CD38 (gene 952) = test: BSK_SAg_CD38: BioMAP Diversity Plus: SAg Assay for CD38 Biomarker Activity (AID 2283087)
Method in brief: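 Fluorescence ELISA of cell-surface CD38 served as the read-out, with either increase or decrease fitted against DMSO controls. Cells were a human umbilical vein endothelium plus PBMC co-culture under SEB/TSST-1 stimulation, measured 24 h after dosing.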

CD40, CD40 (gene 958) = test: BSK_SAg_CD40: BioMAP Diversity Plus: SAg Assay for CD40 Biomarker Activity (AID 2283088)
Method in brief: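 Human umbilical vein endothelial cells co-cultured with PBMC; CD40 levels measured by ELISA with fluorescence read-out 24 h after chemical dosing. Gain or loss of signal fitted bidirectionally against DMSO baseline.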

CD69, CD69 (gene 969) = test: BSK_SAg_CD69: BioMAP Diversity Plus: SAg Assay for CD69 Biomarker Activity (AID 2283089);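 as to AC50: cell surface CD69 protein quantified by ELISA with fluorescence detection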
Method in brief: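 HUVEC co-cultured with PBMC were dosed with chemical, and CD69 was measured by ELISA with fluorescence read-out 24 h later. Bidirectional curve fitting used DMSO as negative control and activity baseline.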

[7] = read-out: Monocyte Chemoattractant Protein-1 (MCP1), CCL2 (gene 6347); test: BSK_SAg_MCP1: BioMAP Diversity Plus: SAg Assay for Monocyte Chemoattractant Protein-1 (MCP1) Biomarker Activity (AID 2283090)
Method in brief: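 MCP-1 levels in the endothelial–PBMC SAg co-culture were quantified by ELISA at 24 h post-dosing; both increases and decreases versus DMSO scored. Cytotoxicity monitored by SRB total protein in parallel cultures.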

Measured: AC50

Sequence of Tumor necrosis factor (Homo sapiens) (P01375 whole entry, looked up): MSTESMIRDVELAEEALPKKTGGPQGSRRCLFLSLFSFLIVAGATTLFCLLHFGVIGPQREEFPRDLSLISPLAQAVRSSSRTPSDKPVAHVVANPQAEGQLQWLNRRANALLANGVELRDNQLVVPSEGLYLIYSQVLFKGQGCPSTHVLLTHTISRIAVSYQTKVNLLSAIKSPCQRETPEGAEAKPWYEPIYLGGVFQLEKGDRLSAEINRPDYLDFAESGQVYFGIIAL

Oc1cccc2cccnc12
active: [2] 11.4 µM | [6] 3.97 µM
inactive: [1] | [3] | [4] | [5] | CD38, CD38 (gene 952) | CD40, CD40 (gene 958) | CD69, CD69 (gene 969) | [7]

C[C@@H]1C[C@@H]([C@H](O)CC2CC(=O)NC(=O)C2)C(=O)[C@@H](C)C1
active: [1] 7.05 µM | [2] 5.67 µM | [4] 17.9 µM | [5] 7.89 µM | [6] 9.45 µM | CD38, CD38 (gene 952) 6.11 µM | CD40, CD40 (gene 958) 2.6 µM | CD69, CD69 (gene 969) 6.63 µM | [7] 7.88 µM

CCSC(C)CC1CC(=O)C(C(CC)=NOC/C=C/Cl)=C(O)C1 (stereo not drawn)
inactive: [1] | [2] | [4] | [5] | [6] | CD38, CD38 (gene 952) | CD40, CD40 (gene 958) | CD69, CD69 (gene 969) | [7]

CCC(=O)C(CC(C)N(C)C)(c1ccccc1)c1ccccc1 (stereo not drawn)
inactive: [1] | [2] | [4] | [5] | [6] | CD38, CD38 (gene 952) | CD40, CD40 (gene 958) | CD69, CD69 (gene 969) | [7]

O=C(O)CCC(F)(C(F)(F)F)C(F)(F)F
inactive: [1] | [2] | [4] | [5] | [6] | CD38, CD38 (gene 952) | CD40, CD40 (gene 958) | CD69, CD69 (gene 969) | [7]

CC(C)c1ccc(CO)cc1
inactive: [1] | [2] | [4] | [5] | [6] | CD38, CD38 (gene 952) | CD40, CD40 (gene 958) | CD69, CD69 (gene 969) | [7]

CCCCC(CC)CO[N+](=O)[O-] (stereo not drawn)
inactive: [1] | [2] | [4] | [5] | [6] | CD38, CD38 (gene 952) | CD40, CD40 (gene 958) | CD69, CD69 (gene 969) | [7]

CC(C)(C)CC(C)(C)c1ccc(O)cc1
inactive: [2]
active: [1] 10.5 µM | [4] 9.02 µM | [5] 10 µM | CD38, CD38 (gene 952) 7.91 µM | CD40, CD40 (gene 958) 7.96 µM | CD69, CD69 (gene 969) 11.5 µM | [7] 9.24 µM

CCCCCCCCc1ccc(O)cc1
active: [1] 37.4 µM | [2] 3.96 µM | [4] 38.1 µM | [5] 33.6 µM | [6] 30.5 µM | CD38, CD38 (gene 952) 31.2 µM | CD40, CD40 (gene 958) 32.2 µM | CD69, CD69 (gene 969) 31.7 µM | [7] 32.6 µM

O=C1C2(Cl)C3(Cl)C4(Cl)C(Cl)(Cl)C5(Cl)C3(Cl)C1(Cl)C5(Cl)C24Cl (stereo not drawn)
active: [1] 10.7 µM | [2] 9.92 µM | [4] 12 µM | [5] 11.6 µM | [6] 9.63 µM | CD38, CD38 (gene 952) 7.7 µM | CD40, CD40 (gene 958) 8.7 µM | CD69, CD69 (gene 969) 8.18 µM | [7] 11.2 µM

CN(C)N=O
inactive: [1] | [2] | [4] | [5] | [6] | CD38, CD38 (gene 952) | CD40, CD40 (gene 958) | CD69, CD69 (gene 969) | [7]

C=C(C)C(=O)[O][Sn]([CH2]CCC)([CH2]CCC)[CH2]CCC
inactive: [2]
active: [1] 0.331 µM | [4] 0.148 µM | [5] 0.34 µM | [6] 0.148 µM | CD38, CD38 (gene 952) 0.248 µM | CD40, CD40 (gene 958) 0.148 µM | CD69, CD69 (gene 969) 0.148 µM | [7] 0.352 µM

Nc1ccc(-c2ccc(N)c(Cl)c2)cc1Cl
active: [6] 1.85 µM
inactive: [1] | [2] | [4] | [5] | CD38, CD38 (gene 952) | CD40, CD40 (gene 958) | CD69, CD69 (gene 969) | [7]

Nc1cccc2ccccc12
inactive: [1] | [2] | [5] | [6] | CD38, CD38 (gene 952) | CD40, CD40 (gene 958) | CD69, CD69 (gene 969) | [7]
active: [4] 9.83 µM

CCNc1nc(NC(C)(C)C)nc(SC)n1
inactive: [1] | [2] | [4] | [5] | [6] | CD38, CD38 (gene 952) | CD40, CD40 (gene 958) | [7]
active: CD69, CD69 (gene 969) 14.6 µM

O=C(Nc1ccc2[nH]ccc2c1)c1cc2cc(F)ccc2n1Cc1cccc(F)c1
active: [1] 10.4 µM | [2] 20 µM | [4] 8.59 µM | [5] 26.5 µM | [6] 11.9 µM | CD38, CD38 (gene 952) 10.3 µM | CD40, CD40 (gene 958) 8.2 µM | CD69, CD69 (gene 969) 10.6 µM | [7] 9.29 µM

Cc1ccccc1N
inactive: [1] | [2] | [4] | [5] | [6] | CD38, CD38 (gene 952) | CD40, CD40 (gene 958) | CD69, CD69 (gene 969) | [7]
